The list is not random: actives were taken first. Their share in the collection is about 10%.
ROMK primary – ROMK potassium channel modulators, primary screen, cell-based, thallium flux, MLSMR library; Tet-inducible ROMK, thallium flux fluorescence; actives lie on both sides; B-score at 10 µM; 130,000 compounds, 2% hits;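 active = signal ratio slope over the read window, or its plate-corrected B-score, at least 3 SD from the plate mean, either direction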;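 note: B-score of the F/F0 ratio slope over 7 to 12 s after thallium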
PTEN del growth – growth suppression of PTEN-null HCT116, primary screen, cell-based, CellTiter-Glo; HCT116 PTEN-null viability, 60 h; stronger effect = lower value; viability, % at 10 µM; 140,000 compounds, 1.2% hits; AID 827, 2007;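 active = viability at or below a set limit, 4 SD under the median of all tested compounds, cut at about 3.7% in these data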;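 note: PTEN knockout HCT116 line with beta catenin targeted HCT116 as companion control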
Insulin prom inh – inhibitors of insulin promoter-driven GFP, primary screen, imaging, TRM-6 cells (human fetal islet line), eGFP reporter, cell count; 130,000 compounds, 0.9% hits; AID 1273, 2008; inhibition, % at 2 µM; reporter expression induced with tamoxifen;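 active = inhibition above the mean plus 3 SD, with well images judged a real hit on visual review, cut at about 60% in these data, passing the limit was not always enough; inconclusive = inhibition over the cutoff but images rejected on review; inactive = inhibition not above the cutoff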
Lmaj promast – Leishmania major promastigote growth inhibition, primary screen; AID 1063, 2008; 200,000 compounds, 9% hits; inhibition, % at 10 µM; Leishmania major promastigotes, resazurin fluorescence viability; in the data active = inhibition above about 50%;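 note: promastigotes grown with compound for 44 hours at 28 °C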
HCT116 bCat-KO – primary screen for growth suppressors in beta-catenin knockout HCT116 cells (colon tumor, human) | viability, % at 10 µM | HCT116 beta-catenin knockout viability, CellTiter-Glo, 60 h; stronger effect = lower value | 140,000 compounds, 1.5% hits | AID 818, 2007;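 active = viability at or under a set limit, the compound median less 4 SD, cut at about 6% in these data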;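 note: 0% = Hyamine 1622 control at 20 µM and 100% = untreated cell control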
p97 ATPase inh – inhibitors of human p97 ATPase, primary screen, biochemical; Transitional endoplasmic reticulum ATPase (Homo sapiens), P55072; recombinant p97 ATPase, Kinase-Glo ATP luminescence, 3 h; inhibition, % at 8 µM; 220,000 compounds, 0.42% hits; in the data active = inhibition above about 15%;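 note: 0% = DMSO vehicle and 100% = wells lacking enzyme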
Target sequence (P55072 whole entry, looked up): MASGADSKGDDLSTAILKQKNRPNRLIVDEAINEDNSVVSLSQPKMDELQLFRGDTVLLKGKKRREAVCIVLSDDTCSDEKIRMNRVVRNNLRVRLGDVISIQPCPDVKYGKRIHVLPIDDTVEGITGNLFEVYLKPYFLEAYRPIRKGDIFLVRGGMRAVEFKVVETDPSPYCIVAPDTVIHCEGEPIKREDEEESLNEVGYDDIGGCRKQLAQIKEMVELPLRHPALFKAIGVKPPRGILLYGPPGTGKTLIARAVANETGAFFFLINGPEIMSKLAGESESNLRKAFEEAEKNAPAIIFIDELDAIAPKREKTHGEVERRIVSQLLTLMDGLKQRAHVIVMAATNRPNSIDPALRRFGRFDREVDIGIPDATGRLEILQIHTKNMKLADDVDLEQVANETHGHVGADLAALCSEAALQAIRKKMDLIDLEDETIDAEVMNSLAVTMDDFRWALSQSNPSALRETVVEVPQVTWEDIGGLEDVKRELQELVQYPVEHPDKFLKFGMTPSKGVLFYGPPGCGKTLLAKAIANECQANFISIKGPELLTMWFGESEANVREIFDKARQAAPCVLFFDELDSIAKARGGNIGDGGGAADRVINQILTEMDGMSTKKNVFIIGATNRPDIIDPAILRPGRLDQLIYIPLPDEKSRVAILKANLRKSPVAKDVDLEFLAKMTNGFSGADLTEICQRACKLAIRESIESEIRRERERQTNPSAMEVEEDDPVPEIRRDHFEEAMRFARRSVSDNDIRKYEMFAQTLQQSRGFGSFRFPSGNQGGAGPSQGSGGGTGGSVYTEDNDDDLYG
p97 inh conf – p97 ATPase inhibitors, retest, confirmation, biochemical; recombinant p97 ATPase, Kinase-Glo ATP luminescence; shares compounds with p97 ATPase inh; AID 1517, 2009; 760 compounds, 44% hits; inhibition, % at 8 µM;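 active = percent inhibition of p97 ATPase above a set limit, the primary screen's mean plus 3 SD, cut at about 15% in these data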;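 note: 0% = DMSO wells and 100% = wells lacking p97 protein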
ROMK retest – ROMK channel modulator hit retest, confirmation, cell-based, thallium flux, duplicate, resupplied hits; shares compounds with ROMK primary; fluorescence ratio; stronger effect = lower value; normalized thallium flux (F/F0 slope) at 10 µM; 3,000 compounds, 54% hits; AID 1917, 2009;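 active = Flux at 10 µM at least 3 SD below or above vehicle control mean in one or both replicates; inconclusive = no clear call, values can overlap the other calls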
Starred values were filed as active, the others as inactive; ? = inconclusive; · = not tested or not shown.

SMILES | ROMK primary | PTEN del growth | Insulin prom inh | Lmaj promast | HCT116 bCat-KO | p97 ATPase inh | p97 inh conf | ROMK retest
C/C(=N\N1CCCCC1c1cccnc1)c1c(O)n(C2CCCCC2)c(=S)[nH]c1=O (stereo not given) | · | 46.6 | -20.0 | 44.5 | 56.2 | -8.6 | · | ·
CCCCNC(=O)c1c(N)n(CCCOC)c2nc3ccccc3nc12 | · | 41.7 | -34.4 | 19.3 | 45.4 | 21.7* | -2.2 | ·
COc1ccc(OCC#CCN2CCC(C)CC2)cc1 | 0.788 | · | -23.5 | 22.8 | · | -0.5 | · | ·
CN1CCC(n2nccc2N)CC1 | · | 100.3 | -15.2 | -5.5 | 100.9 | 14.8* | 2.0 | ·
COP(=O)(OC)Oc1ccc(C(O)C(Cl)(Cl)Cl)cc1 (stereo not given) | · | · | · | · | · | 1.5 | · | ·
O=C1NCCN2CCCC12 (stereo not given) | 0.0488 | 91.0 | · | -4.8 | 96.4 | -3.3 | · | ·
COCCCNC(=O)c1c(N)n(Cc2ccco2)c2nc3ccccc3nc12 | · | · | · | · | · | 5.7 | · | ·
CCOC(=O)c1cc2c(cn1)[nH]c1ccccc12 | · | 92.4 | 52.4 | -6.0 | 87.8 | 2.8 | · | ?
C=CCn1c(O)c(C=NCCN2CCOCC2)c(=O)[nH]c1=S | · | · | · | · | · | 1.5 | · | ·
CCOC(=O)c1ccc(N=Cc2c(O)n(-c3ccc(OC)cc3)c(=S)[nH]c2=O)cc1 | -0.0328 | · | 16.7 | -2.2 | · | 3.1 | · | ·
O=C1N(c2ccccc2)C(c2cccnc2)N2CCCN12 (stereo not given) | 2.46* | · | · | -0.8 | · | 3.7 | · | 0.0872
COc1ccccc1CCNC1CCC(C(C)(C)C)CC1 (stereo not given) | -5.83* | 44.5 | · | 100.5* | 48.6 | -4.6 | · | 0.0589*
Nc1ccccc1-[n+]1c(-c2ccccc2)cc(-c2ccccc2)cc1-c1ccccc1 | · | · | · | · | · | 15.7* | 10.4 | 0.0618*
COc1ccc(O)c(CN2CCCC(C(=O)c3ccccc3SC)C2)c1 (stereo not given) | -0.0831 | · | · | 9.6 | · | 5.8 | · | ·
CN1CCN(c2cc(N3CCCCCC3)c(F)cc2[N+](=O)[O-])CC1 | -3.57* | 75.7 | -48.1 | 98.7* | 75.3 | 1.1 | · | 0.0529*
CCOc1ccc(N2C(=O)NC(=O)/C(=C\c3ccc(N4CCCCC4)o3)C2=O)cc1 | · | 84.7 | · | -3.0 | 87.8 | 3.8 | · | 0.044*
COCCCn1c(N)c(C(=O)OCCOC)c2nc3ccccc3nc21 | · | 90.5 | · | 4.4 | 90.3 | 23.8* | 3.9 | ·
c1ccc2c(c1)Sc1ccccc1N2CC1CN2CCC1CC2 (stereo not given) | · | · | · | · | · | 17.7* | 15.2* | 0.0399*
Cc1ccc(-n2c(O)c(/C=N/Nc3ccccc3)c(=O)[nH]c2=O)cc1C | · | · | · | · | · | 3.1 | · | ·
COCCCNC(=O)c1c(NC(=O)c2ccco2)n(Cc2ccccc2)c2nc3ccccc3nc12 | · | 62.8 | · | 96.8* | 67.8 | 23.7* | 3.8 | ·
N#CC(C#N)=NNc1ccc(S(N)(=O)=O)cc1 | · | · | · | · | · | 23.4* | 25.0* | ·
O=C1NC(=O)N(Cc2ccco2)C(=O)/C1=C/C=C/c1ccco1 | · | · | · | · | · | 31.2* | 12.1 | ·
CN(C(=O)Oc1cccc2cccnc12)c1ccccc1 | · | 98.6 | · | -6.9 | 96.5 | 3.0 | · | ·
Cc1nn(CCC#N)c2c1P(=S)(N1CCCC1)OC(c1ccc(F)cc1)=N2 (stereo not given) | · | 82.7 | · | 7.2 | 78.7 | -2.9 | · | ·
O=C1OCCC1NC1=NCCC1 (stereo not given) | 0.14 | 113.5 | -14.8 | -5.0 | 105.8 | 7.0 | · | ·
Cc1cc2ccccc2c(=O)n1CC(=O)NCC(=O)N1CCC2(CC1)OCCO2 | -1.75 | · | 6.7 | -0.2 | · | 3.6 | · | ·
COc1ccc(Cn2c(N)c(C(=O)NCc3ccco3)c3nc4ccccc4nc32)cc1OC | -0.807 | 23.5 | · | 59.3* | 22.1 | 32.0* | 6.8 | ·
OC(c1cccc(Cl)c1)(c1cccc(Cl)c1)C1CN2CCC1CC2 (stereo not given) | -4.52* | · | · | 99.6* | · | 5.7 | · | 0.0524*
O=C(O)CC1OCC=C2CN3CCC45C6=CC(=O)C(=O)C([N+](=O)[O-])=C6NC4C1C2CC35 (stereo not given) | · | · | · | · | · | 38.3* | 36.6* | ·

Assay outcomes: PubChem, several laboratories
